Test results: PubChem BioAssay AID651814 (National Center for Advancing Translational Sciences (NCATS), 2012)
Where “and” joins values, the source holds several entries; their conditions need not be identical. Equal values may be shown once. In all, about 2,100 compounds went through this assay and about 590 (28%) were called active. Roughly 42% stayed inconclusive and do not appear here. The call rests on the fitted dose curve; in most records, active means well fitted inhibition curve with a large enough effect; inconclusive means small, poorly fitted or top-dose-only effect; inactive means flat fitted curve, though single readings scatter. This is one part of the list.

Molecular target: DNA dC->dU-editing enzyme APOBEC-3F (Homo sapiens) (UniProt Q8IUX4)
Sequence (Q8IUX4 whole entry, looked up): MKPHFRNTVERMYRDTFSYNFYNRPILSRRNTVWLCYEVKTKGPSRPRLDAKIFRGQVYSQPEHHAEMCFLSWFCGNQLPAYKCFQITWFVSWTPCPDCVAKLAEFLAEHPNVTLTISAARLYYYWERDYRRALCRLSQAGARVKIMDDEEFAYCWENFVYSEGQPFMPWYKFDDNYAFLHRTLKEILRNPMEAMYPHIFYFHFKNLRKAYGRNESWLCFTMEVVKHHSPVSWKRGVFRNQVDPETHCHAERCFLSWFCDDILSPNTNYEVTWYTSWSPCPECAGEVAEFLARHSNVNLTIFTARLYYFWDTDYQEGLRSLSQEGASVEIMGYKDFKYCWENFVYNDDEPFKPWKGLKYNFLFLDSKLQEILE
Experiment: qHTS for inhibitors of Vif-A3F interactions: Cherry picks; further: nearly all actives have a fitted effect of over 70% in size;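 on max response: % of control where 0% means no effect; active compounds raise eYFP fluorescence by blocking Vif-driven A3F loss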
Settings: HeLa A3F-eYFP + Vif (tagged APOBEC3F with the HIV-1 protein that degrades it), eYFP fluorescence, 24 h
In short: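 Read-out: yellow fluorescence (ex 488 nm, em 500-530 nm) by laser-scanning cytometer after 24 h compound exposure, several concentrations, at 37 deg C. Cells: HeLa line stably co-expressing Vif and C-terminally eYFP-tagged A3F; MG132 served as positive control.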
Potency means the concentration at half of the fitted maximal effect.

Question: For `CC(C)N1CCc2c(sc(NC(=O)c3cc4cc([N+](=O)[O-])ccc4s3)c2C(N)=O)C1`, which Potency is on record?
Answer: Its Potency is 20.6 µM (active).

Question: Which Potency does the source give for `CCCCN1C(=O)/C(=C/C=C2/CC(C)(C)CN2C)SC1=S` here?
Answer: The Potency was 3.96 µM (active).

Question: Which Potency does the source give for `Cc1nnc(NC(=O)c2sc3nc(-c4cccs4)cc(C(F)(F)F)c3c2N)s1` here?
Answer: The Potency was 7.31 µM (active).

Question: With `Nc1c(C(=O)Nc2ccc(S(=O)(=O)N3CCCC3)cc2)sc2nc3ccc(OC(F)(F)F)cc3cc12` as the compound, how does the Potency read?
Answer: The Potency was 20.6 µM (active).

Question: For `COc1ccc2nccc(/C=C/c3ccc(N(C)C)cc3)c2c1`, which Potency is on record?
Answer: The Potency was 23.1 µM (active).

Question: With `CC1(C)COC(Cn2c3ccccc3c3ccccc32)O1` (centres undefined) as the compound, how does the max response read?
Answer: The max response was -25.3% (inactive).

Question: Which Potency does the source give for `N#C/C(=C/c1cccs1)c1ccccn1` here?
Answer: Its Potency is 17.7 µM (active).

Question: How did the max response turn out when `O=C(CCCCl)Oc1ccc2cc(-c3ccc4ccccc4n3)c(=O)oc2c1` was run?
Answer: The max response was 3.21% (inactive).

Question: With `COc1ccc2nc(SCC(=O)N3CC(=O)Nc4ccccc43)c(C#N)cc2c1` as the compound, how does the Potency read?
Answer: The Potency was 10.3 µM (active).

Question: Which max response does the source give for `CC(C)CCNC(=O)c1ccc2c(c1)NC(=O)C(CS(=O)(=O)Cc1cccc(Br)c1)N2` (centres undefined) here?
Answer: Its max response is 0.102% (inactive).

Question: Which Potency does the source give for `Cn1cc(C2=C(c3ccc(Cl)cc3Cl)C(=O)NC2=O)c2ccccc21` here?
Answer: Its Potency is 2.91 µM (active) and 14.6 µM (active).

Question: How did the Potency turn out when `CC(O)CN(CC(C)O)c1ccc2c(c1)Cc1cc([N+](=O)[O-])ccc1-2` (centres undefined) was run?
Answer: The Potency was 3.66 µM (active).

Question: With `Cc1cc(C)nc(NC(=S)Nc2cccc(Cl)c2Cl)c1` as the compound, how does the max response read?
Answer: Its max response is -10.1% (inactive).

Question: With `COCCNC(=S)N/N=C(\C)c1ccc(OC(F)F)cc1` as the compound, how does the max response read?
Answer: The max response was 0.658% (inactive).

Question: With `COc1cc(/C=C2\SC(=S)N(NC(=O)c3ccc(O)c(OC)c3)C2=O)ccc1O` as the compound, how does the max response read?
Answer: Its max response is -7.15% (inactive).

Question: With `COc1c(-c2ccc(O)c(O)c2)oc2cc(O)cc(O)c2c1=O` as the compound, how does the Potency read?
Answer: Its Potency is 14 µM (active).

Question: With `COc1ccc2nc3sc(C(=O)Nc4cc(Cl)c(OC)cc4OC)cc3cc2c1` as the compound, how does the max response read?
Answer: Its max response is -28.2% (inactive).

Question: Which Potency does the source give for `CN1CCc2c(sc(NC(=O)CSc3ccc(F)cc3)c2-c2nc3ccccc3s2)C1` here?
Answer: The Potency was 7.31 µM (active).

Question: Which Potency does the source give for `Cc1cc(/C=C2\SC(=S)N(C)C2=O)c(C)n1-c1ccccc1O` here?
Answer: Its Potency is 20.6 µM (active).

Question: With `CS(=O)(=O)Nc1ccc(C2=NN(S(C)(=O)=O)C(c3ccc4nccnc4c3)C2)cc1` (centres undefined) as the compound, how does the max response read?
Answer: Its max response is -7.65% (inactive).

Question: Which max response does the source give for `Cc1cc(N/N=C/c2ccc(O)cc2O)nc(-n2nc(C)cc2C)n1` here?
Answer: The max response was 2.91% (inactive).

Question: Which Potency does the source give for `N#C/C(N=Nc1ccccc1O)=N\Nc1ccccc1O` here?
Answer: The Potency was 14.6 µM (active).

Question: Which Potency does the source give for `CC[n+]1c(/C=C/N(C)c2ccccc2)oc2ccc(F)cc21` here?
Answer: Its Potency is 11.2 µM (active).

Question: How did the Potency turn out when `O=C1/C(=C/c2ccc(N3CCCC3)cc2)NC(=S)N1C1CC1` was run?
Answer: The Potency was 5.17 µM (active).

Question: `CC[n+]1ccc(/C=C2\Sc3ccccc3N2CCCS(=O)(=O)[O-])c2ccccc21` was tested. Which max response did it give?
Answer: Its max response is -17.2% (inactive).

Question: Which Potency does the source give for `CN1C(=O)/C(=C\c2ccc(N(C)C)cc2)OC1=S` here?
Answer: The Potency was 7.9 µM (active).

Question: How did the max response turn out when `C/C(=N/NC(N)=S)c1ccc(Br)s1` was run?
Answer: The max response was 1.12% (inactive).

Question: `O=C1/C(=C\c2ccc(O)cc2)SC(=S)N1Cc1ccccc1` was tested. Which max response did it give?
Answer: Its max response is -2.14% (inactive).

Question: `N#Cc1c(-c2ccccc2F)cc(C2CC2)nc1SCC(=O)c1cccs1` was tested. Which Potency did it give?
Answer: The Potency was 17.7 µM (active).

Question: Which Potency does the source give for `CSc1nsc(/C=C/Nc2ccc(C)cc2)c1C#N` here?
Answer: Its Potency is 15.8 µM (active).

Question: `Cc1cccc(C)c1Nc1nc2ccccc2nc1NS(=O)(=O)c1ccccc1` was tested. Which max response did it give?
Answer: The max response was -12.4% (inactive).

Question: With `O=S(=O)(Nc1cc(Sc2ncn[nH]2)c(O)c2ccccc12)c1ccccc1` as the compound, how does the max response read?
Answer: Its max response is -29.8% (inactive).

Question: Which max response does the source give for `O=C1NC(c2ccccc2Br)=N/C1=C\c1ccco1` here?
Answer: Its max response is -25.1% (inactive).

Question: For `Cc1cc(-c2nc(C)c(C(=O)NN)s2)no1`, which max response is on record?
Answer: The max response was -13.4% (inactive).

Question: With `CCOC(=O)/C=c1/s/c(=C/c2ccc3cc(OC)ccc3c2)c(=O)n1CC(=O)NCC1CCCO1` (centres undefined) as the compound, how does the Potency read?
Answer: The Potency was 18.4 µM (active).

Question: `CN1C2=CC=CC=CC2=[N+](C)C12C([N+](=O)[O-])=CC(=[N+]([O-])[O-])C=C2[N+](=O)[O-]` (centres undefined) was tested. Which max response did it give?
Answer: The max response was -0.344% (inactive).

Question: `N#Cc1c(C(F)(F)F)cc(-c2ccccc2)nc1SCc1nc(N)nc(N2CCOCC2)n1` was tested. Which Potency did it give?
Answer: The Potency was 5.8 µM (active).

Question: How did the Potency turn out when `COc1ccc(N=Cc2c(O)n(-c3cccc(C)n3)c(=O)c3ccccc23)c(OC)c1` was run?
Answer: Its Potency is 13 µM (active).

Question: `O=[N+]([O-])c1ccc(N2CCN(Cc3ccccc3)CC2)c2c1no[n+]2[O-]` was tested. Which Potency did it give?
Answer: The Potency was 14 µM (active).

Question: With `CCCN1C(=O)/C(=C\C=C2\N(CC)c3ccccc3C2(C)C)SC1=S` as the compound, how does the Potency read?
Answer: Its Potency is 2.06 µM (active).

Question: With `CCC(=O)Nc1nc2ccc(NC(=O)c3cc(OC)c(OC)c(OC)c3)cc2s1` as the compound, how does the max response read?
Answer: The max response was -4.22% (inactive).

Question: How did the max response turn out when `Cc1cc(/C=N/NC(=O)c2cc3ccccc3o2)c(C)n1C` was run?
Answer: The max response was -15.8% (inactive).

Question: `COc1ccc(OCCCC(=O)N2CCN(S(=O)(=O)c3cccc(F)c3)CC2)cc1` was tested. Which max response did it give?
Answer: The max response was -3.23% (inactive).

Question: Which max response does the source give for `COc1cc(C=C2C(=O)c3ccccc3C2=O)cc(OC)c1OC` here?
Answer: The max response was -7.21% (inactive).

Question: Which Potency does the source give for `C=CCSc1nnc(C)c(/C=C/Nc2ccc(Cl)cc2)n1` here?
Answer: Its Potency is 20.6 µM (active).

Question: `CCN(CC)c1ccc(NC(=O)CSc2nc(C3CC3)nc3ccccc23)cc1C` was tested. Which max response did it give?
Answer: Its max response is -22.1% (inactive).

Question: `COCCCNC(=S)N/N=C/c1ccc(OC)cc1` was tested. Which max response did it give?
Answer: The max response was -0.494% (inactive).

Question: With `COc1cc(/C=C2\C(=N)N3N=CSC3=NC2=O)cc(Br)c1OC(=O)c1ccco1` as the compound, how does the max response read?
Answer: Its max response is 5.77% (inactive).

Question: With `C=CCN1C(=O)/C(=C/c2ccc(O)c(OC)c2)S/C1=N/c1nccs1` as the compound, how does the max response read?
Answer: The max response was -0.164% (inactive).

Question: For `O=C(NN=Cc1c(O)ccc2ccccc12)c1ccc2c(c1)OCO2`, which max response is on record?
Answer: The max response was -14.5% (inactive).

Question: For `Cc1ccc(NC(=S)NC(=O)c2ccc(F)cc2)cc1S(=O)(=O)Nc1cccc(Cl)c1`, which max response is on record?
Answer: Its max response is -16.8% (inactive).

Question: Which Potency does the source give for `COc1ccc(C(=O)Nc2cc(C(C)=O)c(/C=C/N(C)C)oc2=O)cc1` here?
Answer: Its Potency is 11.2 µM (active).

Question: How did the Potency turn out when `N=c1n(CC(=O)c2ccc([N+](=O)[O-])cc2)c2ccccc2n1Cc1ccccc1` was run?
Answer: The Potency was 14.6 µM (active).

Question: Which max response does the source give for `COc1ccccc1N1CCN(C(=O)c2ccc3ncsc3c2)CC1` here?
Answer: The max response was -21% (inactive).

Question: For `CCOC(=O)c1c(C)sc(-c2c(-c3ccccc3)[nH]c3[nH]c(=O)[nH]c(=O)c23)c1O`, which max response is on record?
Answer: The max response was -22.6% (inactive).

Question: How did the Potency turn out when `CC[n+]1cc(C)ccc1/C=C/c1ccc(N(C)C)cc1` was run?
Answer: Its Potency is 8.86 µM (active).

Question: Which max response does the source give for `COCCCNC(=S)N/N=C/c1cccc(OC)c1O` here?
Answer: The max response was -1.71% (inactive).

Question: For `Cc1cccc2cc(C#N)c(SCC(=O)N3CC(=O)Nc4ccccc43)nc12`, which Potency is on record?
Answer: The Potency was 4.44 µM (active).

Question: `CCN(CC)c1ccc2cc(-c3nc(-c4ccc(Cl)cc4Cl)cs3)c(=O)oc2c1` was tested. Which max response did it give?
Answer: The max response was -3.92% (inactive).
